# Measurements: PubChem BioAssay
# Inconclusive results are not listed. Calls of active or inactive are those of the source.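 Rule for the calls, unless noted: active = normalized viability below 100% at a tested concentration; inactive = the rest.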
# Legend:
# [1] = ovarian cancer cell viability with rucaparib, profiling panel, oncology-focused library, rucaparib conditional (AID 1508598); conditions: patient-derived ovarian cancer cells, CellTiter-Glo viability, 144 h, stronger effect = lower value
# [2] = growth inhibition of DIPG glioma cells, dose response, cell-based, SU-DIPG-XVII, MIPE5.0, CellTiter-Glo, qHTS (AID 1347060; cut-off not given, nearly all actives have AC50 up to about 26 µM;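 for AC50: cells exposed to compound for 48 hours before viability readout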); conditions: SU-DIPG-XVII viability, CellTiter-Glo ATP luminescence
# [3] = growth inhibition of DIPG glioma cells, dose response, cell-based, SU-DIPG-XIII, MIPE4.0, CellTiter-Glo, qHTS (AID 1347061; cut-off not given, nearly all actives have AC50 up to about 37 µM;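 note: cells exposed to compound for 48 hours before readout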); conditions: SU-DIPG-XIII viability, CellTiter-Glo ATP luminescence
# [4] = growth inhibition of DIPG glioma cells, dose response, cell-based, JHH-DIPG-1, MIPE4.0, CellTiter-Glo, qHTS (AID 1347062; cut-off not given, nearly all actives have AC50 up to about 27 µM;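 for AC50: cells exposed to compound for two days before readout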); conditions: JHH-DIPG-1 viability, CellTiter-Glo ATP luminescence
# [5] = growth inhibition of DIPG glioma cells, dose response, cell-based, SU-DIPG-XIII, MIPE5.0, CellTiter-Glo, qHTS (AID 1347064; cut-off not given, nearly all actives have AC50 up to about 23 µM;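 for AC50: cells exposed to compound for 48 hours before the viability read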); conditions: SU-DIPG-XIII viability, CellTiter-Glo ATP luminescence
# [6] = viability loss in pontine glioma line – cell-based, SU-DIPG-XXV, MIPE5.0, CellTiter-Glo, qHTS, dose response (AID 1347065; cut-off not given, nearly all actives have AC50 up to about 26 µM;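 note: cells exposed to compound for 48 hours before ATP readout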); conditions: CellTiter-Glo ATP luminescence
# [7] = JHH-DIPG-1 glioma cell viability, MIPE5.0 library, CellTiter-Glo luminescence, qHTS (AID 1347067; cut-off not given, nearly all actives have AC50 up to about 26 µM;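 note: cells exposed to compound for 48 hours before readout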); conditions: JHH-DIPG-1 glioma viability, CellTiter-Glo ATP luminescence
# [8] = survival rescue of mitochondrial mutant cells in low glucose, primary screen, MELAS cybrids, Rieske KO mouse fibroblasts, CellTiter-Glo (AID 1508586;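 active = mean z-score across replicates of 1.96 or higher in either the MELAS or the Rieske mutant cell line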;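 note: z relative to plate mean and SD of compound and empty wells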)
# [9] = SU-DIPG-VI glioma cell viability, MIPE4.0 library, CellTiter-Glo luminescence, qHTS (AID 1347066; cut-off not given, nearly all actives have AC50 up to about 30 µM;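 note: cells exposed to compound for 48 hours before readout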); conditions: CellTiter-Glo ATP luminescence
# [10] = sensitizers of A549 cells to miR-34 induction, primary screen, imaging, A549 dox-inducible miR-34, nuclei and caspase counts (AID 1347080;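 active = compounds whose cell count with miR-34 switched on is under 0.7 times the count with it off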); conditions: A549 miR-34 inducible, Hoechst nuclei count, 48 h
# [11] = modifiers of HSF1 nuclear foci, imaging, Selleck Cancer Library (AID 1347162; in the data active = plate-normalised HSF1 focus index below about 0.46); conditions: human cells, at 10 µM; SSMD: measured here: HSF1 foci SSMD mean; cell count: measured here: cell number; plate-normalised HSF1 focus index: stronger effect = lower value
# [12] = SU-DIPG-XXV glioma cell viability, MIPE5.0 library, qHTS (AID 1347068; cut-off not given, nearly all actives have IC50 up to about 30 µM)
# [13] = growth inhibition of DIPG glioma cells, dose response, cell-based, SU-DIPG-IV, MIPE4.0, CellTiter-Glo, qHTS (AID 1347063; cut-off not given, nearly all actives have AC50 up to about 30 µM;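 note: compound exposure lasted 48 hours before the viability readout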); conditions: SU-DIPG-IV viability, CellTiter-Glo ATP luminescence
# [14] = at 0.0195 µM, OCI-C5x cells, without rucaparib
# [15] = at 0.0195 µM, OCI-P5x cells, with rucaparib 20 µM, 100% = cells with rucaparib alone
# [16] = at 0.0195 µM, OCI-P5x cells, without rucaparib
# [17] = at 0.0781 µM, OCI-C5x cells, with rucaparib 10 µM, 100% = cells with rucaparib alone
# [18] = at 0.0781 µM, OCI-C5x cells, without rucaparib
# [19] = at 0.0781 µM, OCI-P5x cells, with rucaparib 20 µM, 100% = cells with rucaparib alone
# [20] = at 0.0781 µM, OCI-P5x cells, without rucaparib
# [21] = at 0.313 µM, OCI-C5x cells, with rucaparib 10 µM, 100% = cells with rucaparib alone
# [22] = at 0.313 µM, OCI-C5x cells, without rucaparib
# [23] = at 0.313 µM, OCI-P5x cells, with rucaparib 20 µM, 100% = cells with rucaparib alone
# [24] = at 0.313 µM, OCI-P5x cells, without rucaparib
# [25] = at 1.25 µM, OCI-C5x cells, with rucaparib 10 µM, 100% = cells with rucaparib alone
# [26] = at 1.25 µM, OCI-C5x cells, without rucaparib
# [27] = at 1.25 µM, OCI-P5x cells, with rucaparib 20 µM, 100% = cells with rucaparib alone
# [28] = at 1.25 µM, OCI-P5x cells, without rucaparib
# [29] = at 5 µM, OCI-C5x cells, with rucaparib 10 µM, 100% = cells with rucaparib alone
# [30] = at 5 µM, OCI-C5x cells, without rucaparib
# [31] = at 5 µM, OCI-P5x cells, with rucaparib 20 µM, 100% = cells with rucaparib alone
# [32] = at 5 µM, OCI-P5x cells, without rucaparib
# [33] = MELAS cybrid survival, CellTiter-Glo 48 h, stronger effect = higher value
# [34] = Rieske KO mouse fibroblast survival, CellTiter-Glo 72 h
smiles,measurement,setting,value
COc1nc(C)cnc1NS(=O)(=O)c1cccnc1-c1ccc(-c2nnco2)cc1,viability,[1]; [14],110% (inactive)
same,viability,[1]; [15],100% (inactive)
same,viability,[1]; [16],108% (inactive)
same,viability,[1]; [17],103% (inactive)
same,viability,[1]; [18],113% (inactive)
same,viability,[1]; [19],104% (inactive)
same,viability,[1]; [20],110% (inactive)
same,viability,[1]; [21],105% (inactive)
same,viability,[1]; [22],112% (inactive)
same,viability,[1]; [23],103% (inactive)
same,viability,[1]; [24],108% (inactive)
same,viability,[1]; [25],97.7% (active)
same,viability,[1]; [26],112% (inactive)
same,viability,[1]; [27],104% (inactive)
same,viability,[1]; [28],111% (inactive)
same,viability,[1]; [29],106% (inactive)
same,viability,[1]; [30],116% (inactive)
same,viability,[1]; [31],99% (active)
same,viability,[1]; [32],106% (inactive)
CO[C@H]1/C=C/O[C@@]2(C)Oc3c(C)c(O)c4c(O)c(c5c(nc6cc(C)ccn65)c4c3C2=O)NC(=O)/C(C)=C\C=C\[C@H](C)[C@H](O)[C@@H](C)[C@@H](O)[C@@H](C)[C@H](OC(C)=O)[C@@H]1C,AC50,[2],16.6 µM (active)
same,outcome,[3],inactive
same,outcome,[4],inactive
same,AC50,[5],13.2 µM (active)
same,AC50,[6],23.5 µM (active)
same,AC50,[7],14.8 µM (active)
same,z-score,[8]; [33],0.239 (inactive)
same,z-score,[8]; [34],-0.714
Cc1ccc(NC(=O)c2cccc(C(C)(C)C#N)c2)cc1Nc1ccc2ncn(C)c(=O)c2c1,AC50,[2],2.09 µM (active)
same,AC50,[3],4.18 µM (active)
same,AC50,[4],5.9 µM (active)
same,AC50,[5],1.48 µM (active)
same,AC50,[6],7.42 µM (active)
same,outcome,[9],inactive
same,AC50,[7],0.934 µM (active)
same,fold change,"[10]; stronger effect = lower value, cell number ratio, induced over uninduced",0.944 (inactive)
same,fold change,[10]; measured here: relative caspase fold change +Dox/-Dox,1.09
same,cell count,"[10]; measured here: total cells with miR-34 induction, stronger effect = lower value",5830
same,cell count,[10]; measured here: total cells without miR-34 induction,6180
same,SSMD,[11],3.15
same,cell count,[11],7560
same,plate-normalised HSF1 focus index,[11],1.12 (inactive)
same,z-score,[8]; [33],0.493 (inactive)
same,z-score,[8]; [34],-1.35
same,viability,"[1]; at 0.000305 µM, OCI-C5x cells, with rucaparib 10 µM, 100% = cells with rucaparib alone",126% (inactive)
same,viability,"[1]; at 0.000305 µM, OCI-C5x cells, without rucaparib",104% (inactive)
same,viability,"[1]; at 0.000305 µM, OCI-P5x cells, with rucaparib 20 µM, 100% = cells with rucaparib alone",95.5% (active)
same,viability,"[1]; at 0.000305 µM, OCI-P5x cells, without rucaparib",90.4% (active)
same,viability,"[1]; at 0.00122 µM, OCI-C5x cells, with rucaparib 10 µM, 100% = cells with rucaparib alone",129% (inactive)
same,viability,"[1]; at 0.00122 µM, OCI-C5x cells, without rucaparib",115% (inactive)
same,viability,"[1]; at 0.00122 µM, OCI-P5x cells, with rucaparib 20 µM, 100% = cells with rucaparib alone",107% (inactive)
same,viability,"[1]; at 0.00122 µM, OCI-P5x cells, without rucaparib",95.5% (active)
same,viability,"[1]; at 0.00488 µM, OCI-C5x cells, with rucaparib 10 µM, 100% = cells with rucaparib alone",128% (inactive)
same,viability,"[1]; at 0.00488 µM, OCI-C5x cells, without rucaparib",109% (inactive)
same,viability,"[1]; at 0.00488 µM, OCI-P5x cells, with rucaparib 20 µM, 100% = cells with rucaparib alone",107% (inactive)
same,viability,"[1]; at 0.00488 µM, OCI-P5x cells, without rucaparib",99.1% (active)
same,viability,"[1]; at 0.0195 µM, OCI-C5x cells, with rucaparib 10 µM, 100% = cells with rucaparib alone",116% (inactive)
same,viability,[1]; [14],124% (inactive)
same,viability,[1]; [15],109% (inactive)
same,viability,[1]; [16],95% (active)
same,viability,[1]; [17],115% (inactive)
same,viability,[1]; [18],121% (inactive)
same,viability,[1]; [19],84.1% (active)
same,viability,[1]; [20],82.8% (active)
same,viability,[1]; [21],112% (inactive)
same,viability,[1]; [22],125% (inactive)
same,viability,[1]; [23],68.7% (active)
same,viability,[1]; [24],85.5% (active)
same,viability,[1]; [25],108% (inactive)
same,viability,[1]; [26],127% (inactive)
same,viability,[1]; [27],73.2% (active)
same,viability,[1]; [28],81.8% (active)
same,viability,[1]; [29],127% (inactive)
same,viability,[1]; [30],140% (inactive)
same,viability,[1]; [31],67.4% (active)
same,viability,[1]; [32],22.1% (active)
CN(C)CC(C)(C)CNc1nn2c(-c3ccccc3)nnc2cc1C1CCC1,outcome,[2],inactive
same,outcome,[3],inactive
same,AC50,[4],16.6 µM (active)
same,outcome,[5],inactive
same,outcome,[6],inactive
same,outcome,[9],inactive
same,outcome,[7],inactive
same,outcome,[12],inactive
CCCCCCCCCCCCCCCC(=O)O[C@@H]1[C@@H](O)[C@@H](O)[C@@H]([C@H](NC(=O)[C@@H]2C[C@@H](CCC)CN2C)[C@H](C)Cl)O[C@@H]1SC,outcome,[2],inactive
same,outcome,[3],inactive
same,outcome,[4],inactive
same,outcome,[13],inactive
same,outcome,[9],inactive
same,AC50,[7],10.5 µM (active)
same,outcome,[12],inactive
